Reference: PubChem BioAssay (EPA / NIEHS)
Values joined by “and” are separate entries in the source; they are usually repeats but may differ in a detail not shown here. Identical values can stand only once. A structure can be active in one record and inactive in another. Active and inactive are the calls of the source. Rule for the calls: active = hit-call score of the fitted dose curve at least 0.9, where 1 is the maximum; inactive = score below 0.9.

What follows are compounds tested on Interleukin 17A (IL17A), IL17A (gene 3605) (assay: BSK_BT_xIL17A: BioMAP Diversity Plus: BT Assay for Interleukin 17A (IL17A) Biomarker Activity (AID 2284229)). Settings: primary human B cells with PBMC.
In short: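 Secreted IL-17A was the measured endpoint, read by Luminex xMAP multiplex in supernatants of a human B cell/PBMC co-culture harvested 24 h after chemical dosing. Signal increase relative to DMSO defined activity.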
With `OCC(F)(F)C(F)(F)C(F)(F)C(F)(F)C(F)(F)C(F)(F)C(F)(F)C(F)(F)CO` the AC50 was 51.3 µM (active) and 19.6 µM (active).
With `NC(=O)C(F)(F)C(F)(F)C(F)(F)C(F)F` the outcome was “inactive”.
`C=CC(=O)OCCC(F)(F)C(F)(F)C(F)(F)C(F)(F)F` was tested, and the AC50 was 33.5 µM (active) and 10.7 µM (active).
For `O=C(Cl)C(F)(F)C(F)(F)C(F)(F)C(F)(F)C(F)(F)C(F)(F)C(F)(F)F`, the outcome was “inactive”.
`CCN(CCO)S(=O)(=O)C(F)(F)C(F)(F)C(F)(F)C(F)(F)C(F)(F)C(F)(F)C(F)(F)C(F)(F)F` was tested, and the AC50 was 20.2 µM (active) and 21.2 µM (active).
With `FC(F)(F)C(F)(F)C(F)(F)C(F)(F)C(F)(F)C(F)(F)CC[Si](Cl)(Cl)Cl` the outcome was “inactive”.
With `C=C(C)C(=O)OCC(F)(F)C(F)(F)C(F)(F)C(F)F` the outcome was “inactive”.
`OCC(F)(F)C(F)(F)C(F)(F)CO` was tested, and the outcome was “inactive”.
For `O=C(O)C(F)(F)OC(F)(F)C(F)(F)OC(F)(F)C(F)(F)OC(F)(F)F`, the outcome was “inactive”.
`NC(=O)C(F)(F)C(F)(F)C(F)(F)C(F)(F)C(F)(F)C(F)(F)C(F)(F)F` was tested, and the outcome was “inactive”.
`CO[Si](C)(CCC(F)(F)C(F)(F)C(F)(F)C(F)(F)C(F)(F)C(F)(F)F)OC` was tested, and the outcome was “inactive”.
With `O=S(=O)(O)CCC(F)(F)C(F)(F)C(F)(F)C(F)(F)F` the outcome was “inactive”.

These compounds were tested on Tumor necrosis factor (Homo sapiens) (UniProt P01375) (assay: BSK_BT_xTNFa: BioMAP Diversity Plus: BT Assay for Tumor necrosis factor alpha (TNF-alpha) Biomarker Activity (AID 2284230)). Settings: primary human B cells with PBMC.
Chain of Tumor necrosis factor (Homo sapiens) (P01375 whole entry, looked up): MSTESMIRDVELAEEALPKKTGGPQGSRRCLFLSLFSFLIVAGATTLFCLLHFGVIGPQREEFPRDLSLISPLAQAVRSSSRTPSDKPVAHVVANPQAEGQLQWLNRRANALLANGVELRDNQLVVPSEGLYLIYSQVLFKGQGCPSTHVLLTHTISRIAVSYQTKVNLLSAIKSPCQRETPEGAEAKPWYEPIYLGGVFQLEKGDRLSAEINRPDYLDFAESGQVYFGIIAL
In short: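 Endpoint derived in the positive direction versus DMSO vehicle. Cells: B cells together with PBMC, exposed 24 h before TNF-alpha in the medium was read on the Luminex xMAP platform.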
For `O=S(=O)(O)CCC(F)(F)C(F)(F)C(F)(F)C(F)(F)C(F)(F)C(F)(F)C(F)(F)C(F)(F)F`, the outcome was “inactive”.
For `OCCCCC(F)(F)C(F)(F)C(F)(F)C(F)(F)F`, the outcome was “inactive”.
With `FC(F)(F)C(F)(F)C(F)(F)C(F)(F)C(F)(F)C(F)(F)C(F)(F)CCI` the outcome was “inactive”.
With `CNS(=O)(=O)C(F)(F)C(F)(F)C(F)(F)C(F)(F)C(F)(F)C(F)(F)C(F)(F)C(F)(F)F` the AC50 was 44.9 µM (active) and the outcome was “inactive”.
For `O=C(O)C(F)(F)C(F)(F)C(F)(F)C(=O)O`, the outcome was “inactive”.
With `C=CC(=O)OCC(F)(F)C(F)(F)C(F)(F)C(F)(F)C(F)(F)C(F)(F)C(F)(F)C(F)F` the AC50 was 35.1 µM (active) and 6.23 µM (active).
`OCCCC(F)(F)C(F)(F)C(F)(F)C(F)(F)C(F)(F)C(F)(F)C(F)(F)C(F)(F)F` was tested, and the AC50 was 37.1 µM (active) and 37 µM (active).
`OCC(F)(F)C(F)(F)C(F)(F)C(F)(F)C(F)(F)C(F)(F)C(F)(F)C(F)(F)CO` was tested, and the AC50 was 45.6 µM (active) and 54 µM (active).
With `NC(=O)C(F)(F)C(F)(F)C(F)(F)C(F)F` the outcome was “inactive”.
`O=C(Cl)C(F)(F)C(F)(F)C(F)(F)C(F)(F)C(F)(F)C(F)(F)C(F)(F)F` was tested, and the outcome was “inactive”.
With `FC(F)(F)C(F)(F)C(F)(F)C(F)(F)C(F)(F)C(F)(F)CC[Si](Cl)(Cl)Cl` the outcome was “inactive”.
`C=C(C)C(=O)OCC(F)(F)C(F)(F)C(F)(F)C(F)F` was tested, and the outcome was “inactive”.
For `O=C(O)C(F)(F)OC(F)(F)C(F)(F)OC(F)(F)C(F)(F)OC(F)(F)F`, the outcome was “inactive”.
In the case of `CO[Si](C)(CCC(F)(F)C(F)(F)C(F)(F)C(F)(F)C(F)(F)C(F)(F)F)OC`, the outcome is reported as “inactive”.
With `O=S(=O)(O)CCC(F)(F)C(F)(F)C(F)(F)C(F)(F)F` the outcome was “inactive”.

Each compound was assayed on Vascular cell adhesion molecule 1 (VCAM1), VCAM1 (gene 7412) (assay: BSK_MyoF_VCAM1: BioMAP Diversity Plus: MyoF Assay for Vascular cell adhesion molecule 1 (VCAM1) Biomarker Activity (AID 2284231)). Settings: primary human lung fibroblasts.
In short: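 ELISA read-out of VCAM-1 on human lung fibroblasts 24 h after chemical treatment, with positive-direction curve fitting relative to DMSO controls. Parallel cultures were stained with sulforhodamine B for total protein to flag overt cytotoxicity.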
For `O=S(=O)(O)CCC(F)(F)C(F)(F)C(F)(F)C(F)(F)C(F)(F)C(F)(F)C(F)(F)C(F)(F)F`, the outcome was “inactive”.
For `OCC(F)(F)C(F)(F)C(F)(F)C(F)(F)C(F)(F)C(F)(F)CO`, the outcome was “inactive”.
With `OCCCCC(F)(F)C(F)(F)C(F)(F)C(F)(F)F` the outcome was “inactive”.
`OC(O)C(F)(F)C(F)(F)F` was tested, and the outcome was “inactive”.
`O=C(O)C(F)(F)C(F)(F)C(F)(F)OC(F)(F)F` was tested, and the outcome was “inactive”.
In the case of `C=CC(=O)OCC(F)(F)C(F)(F)C(F)(F)COC(=O)C=C`, the AC50 is reported as 9.52 µM (active) and 9.72 µM (active).
For `O=C(O)C(F)(F)C(F)(F)C(F)(F)C(F)(F)C(F)(F)C(F)(F)C(F)F`, the outcome was “inactive”.
`FC(F)(F)C(F)(F)C(F)(F)C(F)(F)C(F)(F)C(F)(F)C(F)(F)CCI` was tested, and the outcome was “inactive”.
In the case of `OCC(O)CC(F)(F)C(F)(F)C(F)(F)C(F)(F)F` (stereo not drawn), the outcome is reported as “inactive”.
`NC(=O)C(F)(F)C(F)(F)C(F)(F)F` was tested, and the outcome was “inactive”.
For `CNS(=O)(=O)C(F)(F)C(F)(F)C(F)(F)C(F)(F)C(F)(F)C(F)(F)C(F)(F)C(F)(F)F`, the outcome was “inactive”.
In the case of `O=S(=O)(OCC(F)(F)F)C(F)(F)C(F)(F)C(F)(F)C(F)(F)F`, the outcome is reported as “inactive”.
`O=C(O)C(F)(F)C(F)(F)C(F)(F)C(=O)O` was tested, and the outcome was “inactive”.
With `C=CC(=O)OCC(F)(F)C(F)(F)C(F)(F)C(F)(F)C(F)(F)C(F)(F)C(F)(F)C(F)F` the AC50 was 27.2 µM (active) and 37.2 µM (active).
`NC(O)(C(F)(F)F)C(F)(F)F` was tested, and the outcome was “inactive”.
For `NC(=O)C(F)(F)C(F)(F)C(F)(F)C(F)(F)C(N)=O`, the outcome was “inactive”.
With `OCCCC(F)(F)C(F)(F)C(F)(F)C(F)(F)C(F)(F)C(F)(F)C(F)(F)C(F)(F)F` the AC50 was 12.8 µM (active) and 9.88 µM (active).
For `OCC(F)(F)C(F)(F)C(F)(F)C(F)(F)C(F)(F)C(F)(F)C(F)(F)C(F)(F)CO`, the AC50 was 47.9 µM (active) and 45.4 µM (active).
In the case of `NC(=O)C(F)(F)C(F)(F)C(F)(F)C(F)F`, the outcome is reported as “inactive”.
With `C=CC(=O)OCCC(F)(F)C(F)(F)C(F)(F)C(F)(F)F` the AC50 was 21 µM (active) and the outcome was “inactive”.
`O=C(Cl)C(F)(F)C(F)(F)C(F)(F)C(F)(F)C(F)(F)C(F)(F)C(F)(F)F` was tested, and the outcome was “inactive”.
For `CCN(CCO)S(=O)(=O)C(F)(F)C(F)(F)C(F)(F)C(F)(F)C(F)(F)C(F)(F)C(F)(F)C(F)(F)F`, the AC50 was 12.6 µM (active) and 13 µM (active).
`FC(F)(F)C(F)(F)C(F)(F)C(F)(F)C(F)(F)C(F)(F)CC[Si](Cl)(Cl)Cl` was tested, and the outcome was “inactive”.
For `C=C(C)C(=O)OCC(F)(F)C(F)(F)C(F)(F)C(F)F`, the outcome was “inactive”.
For `OCC(F)(F)C(F)(F)C(F)(F)CO`, the outcome was “inactive”.
With `O=C(O)C(F)(F)OC(F)(F)C(F)(F)OC(F)(F)C(F)(F)OC(F)(F)F` the outcome was “inactive”.
In the case of `NC(=O)C(F)(F)C(F)(F)C(F)(F)C(F)(F)C(F)(F)C(F)(F)C(F)(F)F`, the outcome is reported as “inactive”.
`CO[Si](C)(CCC(F)(F)C(F)(F)C(F)(F)C(F)(F)C(F)(F)C(F)(F)F)OC` was tested, and the outcome was “inactive”.
For `O=S(=O)(O)CCC(F)(F)C(F)(F)C(F)(F)C(F)(F)F`, the outcome was “inactive”.
